Compounds with a hit are over-represented: about 21% of the library has one in this group of screens.
Shiga inhibitor: Shiga toxin inhibition. Vero cells, Shiga toxin protein synthesis inhibition reporter. inhibition, % at 38.7 µM. actives 9.2% (n = 290,000); in the data active = inhibition mostly above about 28%, no sharp cut-off; inactive = mostly below about 43%; note: 0% is about no effect
Cycloheximide cs: counter-screen hit for Shiga toxin inhibitors, cycloheximide; cell reporter, cycloheximide protein synthesis inhibition counterscreen; max response, %; actives 12% (n = 300,000); AID 2314; in the data active = max response mostly above about 13%, no sharp cut-off; inactive = mostly below about 14%; note: read at 38.3 µM for the half of the compounds with a filed dose; 0% is about no effect
Pf growth 48h: P. falciparum growth inhibition at 48 hours (one generation); P. falciparum luciferase growth in erythrocytes, 48 h; actives 5.9% (n = 310,000); Potency, µM (titrated, usually from 28.7 µM), for inactives: at the highest dose activity change, negative = inhibition, usual class: inhibitors; AID 504832; note: potency is the fitted concentration of half-maximal effect; % is set by controls: 0 for no effect and ±100 for the full control effect
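Luminescence readout; reporter = integrated firefly luciferase in P. falciparum. RBC culture at 2% hematocrit, 0.1% parasitemia final, 37 C/5% CO2; decreased signal taken as growth inhibition.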
Pf growth 96h: P. falciparum growth inhibition at 96 hours; P. falciparum luciferase reporter growth, 96 h; Potency, µM (doses to about 28.7 µM), for the others: at the top dose activity change, negative = inhibition, most hits filed as inhibitors; actives 6.9% (n = 320,000); note: potency is the fitted concentration of half-maximal effect; % is set by controls: 0 for no effect and ±100 for the full control effect
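P. falciparum expressing integrated firefly luciferase, in erythrocytes at 2% hematocrit, 0.05% parasitemia, incubated with compounds 96 h at 37 C, 5% CO2. Growth inhibition read as loss of luminescence; two-generation exposure targets delayed-death apicoplast inhibitors.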
Sm TGR block: blocks Schistosoma mansoni thioredoxin glutathione reductase | Q962Y6 | purified TGR, DTNB reduction, TNB absorbance 405 nm | Potency, µM (doses to about 114 µM), without a hit: at the highest dose activity change, negative = inhibition, usual class: inhibitors | actives 3% (n = 360,000) | AID 485364; note: potency is the fitted concentration of half-maximal effect; % is set by controls: 0 for no effect and ±100 for the full control effect; nearly all actives have a fitted effect of over 60% in size
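Kinetic colorimetric format: TGR-catalysed, NADPH-driven DTNB reduction monitored via TNB absorbance. Enzyme dispensed at 20 nM; compound exposure 15 min at room temperature before reaction start.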
NS1 function inh: inhibitors of influenza NS1 protein function. Potency, µM (series often up to 46.1 µM), for inactives: at the highest dose activity, positive = more growth. actives 0.4% (n = 270,000). AID 2326; calls by dose curve; note: potency is the fitted concentration of half-maximal effect; actives are rising curves; nearly all actives have a fitted effect of over 50% in size
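Growth recovery, yeast-based: influenza A NS1 expressed in S. cerevisiae causes slow growth, and suppressors are detected by OD600. The parent strain without NS1 is used as positive control.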
Active calls of the source: *; ? = inconclusive; . = no result shown. Unless noted, calls come from the whole dose curve; as a rule, active = well fitted curve in the direction sought with a large enough effect; inconclusive = small, poorly fitted or top-dose-only effect, or another doubt; inactive = no such curve, though single readings can be large; an effect the other way counts as inactive or inconclusive.

SMILES	Shiga inhibitor	Cycloheximide cs	Pf growth 48h	Pf growth 96h	Sm TGR block	NS1 function inh
Cc1ccc(C(=O)Nc2nc3ccc(S(C)(=O)=O)cc3s2)cc1C	-5	-2	.	32%	2%	10%
Cn1nnc2c[n+](CC(=O)c3ccc(Cl)cc3)cc(Br)c21	18	-2	-4%	-2%	?	10%
Cc1ccc(CCNc2nc3c(S(=O)(=O)c4ccccc4)nnn3c3ccsc23)cc1	.	.	.	.	32µM*	.
COc1ccc(NC(=O)CN(C)C(=O)c2cn(-c3ccccc3)nc2-c2ccc(OC)cc2)cc1	.	.	13µM*	?	2%	.
Cc1[nH]c2ccccc2c1/C=N/Nc1nncn1N	112*	55*	60%	?	.	1%
Cc1ccccc1OCC(=O)Nc1ccc2c(c1)C(=O)c1ccccc1C2=O	38*	23*	26%	43%	-8%	16%
S=C(NCc1ccccc1)NCc1ccco1	-7	14	-3%	?	?	9%
CC(=O)O[C@@H]1[C@H](OC(=O)CC(C)C)c2c(ccc3ccc(=O)oc23)OC1(C)C	-14	-4	-15%	?	-11%	-28%
Cc1ccc(NC2CC(=O)N(CCc3ccccc3)C2=O)cc1 (stereo not drawn)	25	18*	.	12%	-1%	-10%
CC1CCN(C2=NC(=O)/C(=C/c3cn(-c4ccccc4)nc3-c3cccc(S(=O)(=O)N(C)C)c3)S2)CC1	15	-7	7.4µM*	?	-4%	11%
CSCCC(NC(=O)c1ccco1)C(=O)N1CCN(Cc2ccccc2)CC1 (stereo not drawn)	.	.	-1%	7%	-17%	.
Cc1cc(C)cc(C(=O)O/N=C(\N)c2ccc(Br)cc2)c1	16	12	?	.	8%	-12%
CC(c1ccco1)N(C(=O)c1ccccc1NS(=O)(=O)c1ccc(Cl)c([N+](=O)[O-])c1)c1ccccn1 (stereo not drawn)	39*	-3	-1%	?	?	-16%
COc1cc2cc(CN(CCCO)S(=O)(=O)c3ccccc3Cl)c(=O)[nH]c2cc1OC	-8	-1	?	?	-3%	-14%
COc1ccc(NC(=O)c2cc(-c3ccccc3)on2)cc1	.	19*	85%	149%	-35%	-9%
CCOC(=O)c1cc2c(=O)n3ccccc3nc2n(Cc2ccco2)c1=NC(=O)c1ccc(OC)cc1OC	-13	-2	?	?	32µM*	.
CCN(C(=O)COC(=O)c1nn(-c2ccccc2)c(=O)c2ccccc12)C1CCS(=O)(=O)C1 (stereo not drawn)	1	-3	-3%	5%	13%	-7%
CCc1cc(=O)oc2cc(C)cc(OC(C)C(=O)NC(Cc3c[nH]c4ccc(O)cc34)C(=O)O)c12 (stereo not drawn)	-2	1	-12%	60%	-1%	?
COc1cccc(NC(=S)N2c3ccccc3CC2C)c1 (stereo not drawn)	31	19*	10%	?	0%	4%
CC(C)(C)C(=O)Nc1ccc(C(=O)Nc2cccnc2)cc1	52	43*	.	154%	4%	1%
CCC(C)C(=O)Nc1nc2ccc(S(C)(=O)=O)cc2s1 (stereo not drawn)	37*	20*	9%	?	6%	3%
CS(=O)(=O)c1nc(S(=O)(=O)c2ccc(Cl)cc2)c(N2CCCCC2)s1	-13	-5	?	6%	-18%	1%
C=C(C)C1CC=C(C)/C(=N\NC(=O)CCC(=O)Nc2ccc(C)c(C)c2)C1 (stereo not drawn)	-5	2	49%	7%	22%	-8%
CCOc1ccc(-n2c(SCC(=O)N3CCc4ccccc43)nc3c([nH]c4ccccc43)c2=O)cc1	.	.	.	.	8%	.
N#Cc1ccsc1NC(=O)COc1ccc(-c2nnco2)cc1	99*	35*	103%	?	-22%	-6%
SMILES	Shiga inhibitor	Cycloheximide cs	Pf growth 48h	Pf growth 96h	Sm TGR block	NS1 function inh
Cc1ccc[n+](CC(=O)Nc2ccc([N+](=O)[O-])cc2)c1	.	-2	?	?	35µM*	-78%
CC(=O)c1cccc(NC(=O)Nc2cccs2)c1	-2	-1	-12%	27%	-34%	9%
Cc1ccc(CCC(=O)Nc2ccc(N(C)C)cc2)o1	54*	31*	34%	58%	-2%	22%
O=C(Cn1c(=O)nc(-c2ccccc2)c2ccccc21)NCc1ccccc1Cl	.	.	.	.	-2%	.
COc1ccc(/C=C/C(=O)OCC(=O)c2c(N)n(C)c(=O)n(C)c2=O)c(OC)c1	-12	-4	5%	22%	.	8%
Cc1cccc(NC(=O)CN2CCSc3ccccc32)c1	49*	34*	20%	46%	-21%	.
O=C(CN1C(=O)S/C(=C\C=C\c2ccccc2)C1=O)NC1CCS(=O)(=O)C1 (stereo not drawn)	46*	48*	128%	99%	?	1%
Cc1ccccc1NS(=O)(=O)c1cc2c(cc1C)N(C)CCO2	11	0	-4%	55%	-12%	14%
CCOC(=O)C(C)On1c(-c2cccc(Cl)c2)nc2ccc([N+](=O)[O-])cc21 (stereo not drawn)	102*	46*	?	.	40%	-152%
CC(=O)c1ccc(NC(=O)C2CC(=O)N(Cc3ccccc3)C2)cc1 (stereo not drawn)	101*	29*	54%	.	-9%	10%
COc1cccc(NC(=O)CSc2nc(=O)[nH]c3c2CCCC3)c1	.	.	.	.	-3%	.
Cc1ccc2c(COC(=O)c3ccccc3Br)cc(=O)oc2c1	98*	34*	62%	74%	1%	-14%
CCOC(=O)c1sc(=S)n(-c2ccc(C)cc2)c1SC	15	6	1.2µM*	0.47µM*	1%	15%
CN(C)c1ccc(-c2ccc(C3C4C=CCCC4(C)C(=O)N3Cc3ccccc3)c(F)c2)cc1 (stereo not drawn)	18	22	.	.	.	.
CC(=O)c1ccc(N2CCN(CC(=O)Nc3ccc4c(c3)OCCO4)CC2)cc1	8	5	71%	?	0%	-20%
COC(=O)CC1COc2ccccc2N1S(=O)(=O)c1ccc(OC)cc1 (stereo not drawn)	-4	-6	?	?	?	-8%
Cc1ccc2nc(SCC(=O)Nc3ccccc3N3CCOCC3)c(C#N)cc2c1	8	2	7.4µM*	?	-7%	1%
CCOc1cccc(C(=O)NC(=S)Nc2ccccc2)c1	141*	104*	245%	-20%	40µM*	27%
Cc1[nH]c2ccccc2c1Cc1n[nH]c(=S)n1C	-2	-1	15%	5.2µM*	-9%	13%
COc1ccc(CCNc2nc(-c3sc(N)nc3C)cs2)cc1OC	-14	10	?	?	-17%	?
CC(=O)Oc1ccc(-c2ccc(C(=O)Nc3cccc(S(=O)(=O)N4CCOCC4)c3)cc2)cc1	30	9.4*	?	?	5%	-20%
CC1(C)CC(=O)c2sc(NS(=O)(=O)Cc3ccccc3)nc2C1	41*	27*	30%	2%	61%	7%
CCOC(=O)CSc1nnc([C@H](Cc2ccccc2)NC(=O)OC(C)(C)C)o1	19	-3	?	?	1%	-10%
CCOc1ccc(NCc2cc3cc(OC)ccc3[nH]c2=O)cc1	22	-1	3%	-16%	-2%	-2%
O=C(NCc1ccco1)/C(=C/c1ccco1)NC(=O)c1ccco1	-9	-7	-6%	2%	25µM*	.
Cc1nc(C)c(-c2csc(Nc3ccc(S(N)(=O)=O)cc3)n2)s1	-7	2	21%	27%	-21%	13%

From PubChem BioAssay
